From PubChem BioAssay (NCI) come the findings set out here.

About 83,000 compounds went through this panel and 20% of them were active in at least one assay; those are over-represented in the sample as a whole.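 Plates (96-well) were seeded with cells, treated with compound at one concentration, and incubated for 48 hours before percent growth was determined.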 A number with no mark means an inactive call. Calls of active or inactive are those of the source.

The assay concerns EKVX NSCLC. Description: NCI-60 one-dose screen, 48 h (100 = growth as untreated, 0 = no growth, -100 = all killed). The conditions noted are these: 10 µM unless noted. The procedure:
Growth inhibition of the EKVX human Non-Small Cell Lung tumor cell line is measured as a screen for anti-cancer activity. Cells are grown in 96 well plates and exposed to the test compound for 48 hours. Compounds are tested at a single concentration, which is 10^-5 M for most compounds. The reported endpoint is percent growth (GI% or GIPRCNT), where numbers from 0 - 100% represent growth inhibition, and numbers from -100% - 0 represent cell death. For example, a value of 40 represents 60% growth inhibition. A value of 0 means no net growth occurred over the course of the experiment. A value of -40 indicates 40% of cells at the beginning of the experiment died by the end of the experiment. A value of -100 means all cells are dead at the end of the experiment.
NCI-60 Human Tumor Cell Lines Screen was performed using the standard one-dose NCI protocol, which is described in more detail at https://dtp.cancer.gov/discovery_development/nci-60/default.htm.
Compounds with GIPRCNT values below 10 were considered active. Activity score was based on GIPRCNT using the following formula: […]
Score is 0 for GIPRCNT values of 100 or above, 50 for GIPRCNT values of 0, and 100 for GIPRCNT values of -100.
Consider `O=C(Nc1ccc2ncnc(Nc3ccc(Oc4cccc(F)c4)c(Cl)c3)c2c1)c1ccc(CN2CCOCC2)cc1`, for which the growth is 30.4%.

In the case of `CCCCCCC/C=C/[C@H]1O[C@]2(O)C(=O)C=C3C[C@@H](O[C@@H]4O[C@H](CO)[C@@H](O)C(O)[C@@H]4O)C[C@@H]3[C@H]2C=C1C` (stereo not given in full), the growth was 72.4%.

Turning to `C/C(=C(/c1ccccc1)c1ccc(OCC(O)CN2CCOCC2)cc1)c1ccccc1` (stereo not given), the growth is 96.6%.

Turning to `CCCCCCOc1ccc(/C=N/Nc2cc(C)nc3ccc(Br)cc23)cc1`, the growth is -21.2% (active).

Consider `C1=C2CNCC3=Cc4ccc5ccccc5c4OC23Oc2c1ccc1ccccc21`, for which the growth is 66.4%.

On to `O=C1Nc2c(ccc(Cl)c2Cl)/C1=C/c1ccc(F)cc1`, for which the growth is 60.2%.

Consider `Clc1cc(Cl)cc(N2N=C(c3cccc(Nc4ccncc4)c3)CC2c2ccc(Br)cc2)c1` (stereo not given), for which the growth was 67.8%.

Regarding `O=C1c2cccnc2C(=O)c2nc3cc(N4CCN(C5CC5)CC4)ccc3nc21`, the growth is 27.4%.

On to `N#CSCC1CC(O)(c2ccccc2)C(c2ccccc2)C(c2ccc(F)cc2)O1` (stereo not given), for which the growth was 14%.

With `COC(=O)C(c1ccccc1)C(CC(=O)c1ccccc1)c1ccccc1` (stereo not given), the growth is 58.3%.

As to `COc1ccc(C(O)c2cc3c(N)c(C(=O)Nc4ccccc4)sc3nc2C)cc1` (stereo not given), the growth was 26%.

On to `COc1cc(-c2cc(=O)oc3cc(O)ccc23)cc(OC)c1OC`, for which the growth is 89.8%.

`O=C1Nc2ccccc2/C1=C\c1cccc(/C=C2/C(=O)Nc3ccccc32)n1`: the growth was -37.9% (active).

As to `COc1cc2nc(-c3ccc(C#N)cc3)[nH]c(=O)c2cc1OC`, the growth was 98.7%.

As to `CN1C2CCC1CN(c1cnc(C(=O)Nc3cc(F)cc4cccnc34)cn1)C2`, the growth was 45.9%.

As to `N#CC1=C(N)Oc2c(ccc3ccccc23)C1c1ccc([N+](=O)[O-])cc1` (stereo not given), the growth is 76.9%.

As to `FC(F)(F)c1cccc(Nc2ccccc2)c1`, the growth was 101%.

As for `CC(=O)N1N=C(c2cccc(Nc3ccncc3)c2)CC1c1ccccc1` (stereo not given), the growth was 83.9%.

On to `CCN(CCNc1cc(OC)cc2cccnc12)CCc1ccccc1`, for which the growth was 91.2%.

Consider `COc1cc(C(=O)c2cnc(-c3ccc4cc[nH]c4c3)[nH]2)cc(OC)c1OC`, for which the growth was 28.2%.

For the compound `COc1ccc(Nc2nc(N)nc3c2CCc2occc2-3)cc1`, the growth is 84.1%.

For `O=C(Nc1ccc2cc3ccc(NC(=O)NC4CCCCC4)cc3nc2c1)NC1CCCCC1`, the growth was 95.1%.

As to `CCNC(=O)c1[nH]cc(-c2ccc(OC)cc2)c1-c1cc(OC)cc(OC)c1`, the growth was 89.8%.

As for `Cn1c(COC(=O)NCCN2CCOCC2)nc2c(N3CCOCC3)nc(-c3ccccc3)nc21`, the growth was -62.6% (active).

With `CCNC(=O)c1[nH]cc(-c2ccc(OC)cc2)c1-c1cc(OC)c(OC)c(OC)c1`, the growth was 62.4%.

Take `CC(=O)CCSc1ccc(OC(C)=O)cc1`: the growth was 105%.

For the compound `CC(C)Sc1nc(NN)c(C#N)c(-c2ccccc2)n1`, the growth was 94.1%.

Consider `CCOC(=O)c1cnc2c(cnn2CC)c1NN=C(C)C`, for which the growth was 93%.

On to `NC(=O)c1cccc(-c2ccccc2N2CCCCC2)c1`, for which the growth is 97.2%.

In the case of `Cc1ccc2[nH]c(=O)cc(-n3nncc3COc3ccc(C=O)cc3)c2c1`, the growth is 103%.

Regarding `CC(C)(C)CC(C)(C)Nc1c(-c2ccc(C(F)(F)F)cc2)nc2cnccn12`, the growth is 79.4%.

Consider `CN1CCN(c2ccc3nc(-c4cc(C(C)(C)C)c(O)c(C(C)(C)C)c4)[nH]c3c2)CC1`, for which the growth is 86.4%.

For `Fc1ccc(C2CC(c3cccc(Nc4ccncc4)c3)=NN2c2ccccc2)cc1` (stereo not given), the growth is 90.1%.

Take `CC1(C)[C@H](O)CC[C@]2(C)[C@@H]1CC[C@@]13C[C@@H](CC[C@H]12)[C@@](O)(CO)C3`: the growth was 104%.

As for `c1ccc(C2CC(c3cccc(Nc4ccncc4)c3)=NN2c2ccccc2)cc1` (stereo not given), the growth is 91.4%.

Take `O=C(Cc1ccc(/C=C/C(=O)c2ncc[nH]2)cc1)Nc1ccc(C(F)(F)F)cc1`: the growth is 71.8%.

For `CCNC(=S)NNC(=O)c1cc2ccc1CCc1ccc(cc1)CC2`, the growth is 94.4%.

Turning to `O=C(CCN1CCCC1)Nc1ccc2c(Nc3ccccc3)c3ccccc3nc2c1`, the growth was 59.3%.

`CCCCCCCCCCCCCCCCCCOc1ccccc1N`: the growth was 85.3%.

`COc1ccc(/C=C/c2n[nH]c3ccc(N4CCOC4=O)cc23)cc1`: the growth is 8.71% (active).
